Results filed as inconclusive are left out. A call without a number means that no potency is given here. Calls of active or inactive are those of the source. Unless noted, calls come from the whole dose curve; as a rule, active = well fitted curve in the direction sought with a large enough effect in the repeat runs; inconclusive = weak or mixed curves; inactive = no such curve, though single readings can be large; an effect the other way counts as inactive or inconclusive.
Experiments:
[1] = qHTS assay to identify small molecule antagonists of the vitamin D receptor (VDR) signaling pathway - cell viability counter screen (AID 743225); note: nearly all actives have a fitted effect of over 50% in size
Summary of the method: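 VDR-bla HEK 293T cells, 4 h pre-incubation at 37C, then compound plus 1-alpha,25-dihydroxyvitamin D3 (3 nM final) for 16 h. After the beta-lactamase FRET read, CellTiter-Glo was added to the same wells; luminescence after 30 min at room temperature.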

[2] = qHTS assay to identify small molecule agonists of the NFkB signaling pathway (AID 1159509; active = well fitted curve in the direction sought with a large enough effect in the signal ratio in the repeat runs, not every such curve was filed as active; the % refers to the signal ratio; note: series mostly up to about 61 µM)
Summary of the method: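 NFkB-bla ME-180 cells with a beta-lactamase reporter under an NF-kB response element were plated overnight, treated with compounds in DMSO for 5 hr at 37 C, then loaded with FRET substrate for 1.5 hr at room temperature.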

[3] = qHTS assay to identify small molecule agonists of the NFkB signaling pathway - cell viability counter screen (AID 1159515; calls by dose curve; note: nearly all actives have a fitted effect of over 55% in size; note: potency is the fitted concentration of half-maximal effect)
Summary of the method: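 Viability in NFkB-bla ME-180 cells was measured by CellTiter-Glo luminescence, 30 min room temperature, in wells already treated 5 hr with compounds and read for reporter FRET.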

[4] = qHTS assay to identify small molecule agonists of the endoplasmic reticulum stress response signaling pathway - cell viability counter screen (AID 1159517; calls by dose curve;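 note: HeLa cells carrying an ER stress response element beta-lactamase reporter; series mostly up to about 61 µM; nearly all actives have a fitted effect of over 50% in size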)
Summary of the method: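 Luminescence readout: CellTiter-Glo, 30 min RT, same wells as the ESRE-bla reporter read. HeLa ESRE-bla, 1,500 cells/well, o/n 37 C; cpd 5 hr 37 C/5% CO2.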

[5] = qHTS assay to identify small molecule antagonists of the retinoid-related orphan receptor gamma (ROR-gamma) signaling pathway - cell viability counter screen (AID 1159520); note: nearly all actives have a fitted effect of over 50% in size; note: potency is the fitted concentration of half-maximal effect
Summary of the method: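 Tet-on ROR gamma CHO cells (1,000/well) were plated 4 hr, given compounds in DMSO for 2 hr at 37 C, then induced with 1 uM final doxycycline for 16 hr. Viability was read as ATP by CellTiter-Glo luminescence after 30 min.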

[6] = target: Nuclear receptor ROR-gamma (Homo sapiens) (UniProt P51449); assay: qHTS assay to identify small molecule antagonists of the retinoid-related orphan receptor gamma (ROR-gamma) signaling pathway (AID 1159521; note: nearly all actives have a fitted effect of over 50% in size; note: potency is the fitted concentration of half-maximal effect)
Summary of the method: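 Tet-on RORγ CHO cells carrying a ROR response element–luciferase reporter were pretreated with compounds for 2 h, then induced with 1 uM (final) doxycycline hyclate for 16 h at 37 C. Antagonism was read as decreased ONE-Glo luminescence.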

[7] = qHTS assay to identify small molecule agonists of the AP-1 signaling pathway - cell viability counter screen (AID 1159525; calls by dose curve; note: nearly all actives have a fitted effect of over 55% in size)
Summary of the method: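 ME-180 AP-1-bla, 2500 cells/well, Opti-MEM + 0.5% dialyzed FBS; overnight 37 °C; cpd 15-pt titration, 5 h 37 °C; CellTiter-Glo 30 min RT; luminescence read; normalised to TOAB and DMSO controls.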

[8] = qHTS assay to identify small molecule agonists of the AP-1 signaling pathway (AID 1159526; calls by dose curve)
[9] = qHTS assay to identify small molecule agonists of the RXR signaling pathway - cell viability counter screen (AID 1159529)
Summary of the method: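 RXR-alpha-UAS-bla HEK 293T cells in medium with 2% charcoal-stripped FBS were preincubated 5 hr, then exposed to compounds for 16 hr at 37 C. Viability was read as CellTiter-Glo luminescence after 30 min at room temperature.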

[10] = qHTS assay to identify small molecule antagonists of the retinoid acid receptor (RAR) signaling pathway - cell viability counter screen (AID 1159551); note: nearly all actives have a fitted effect of over 35% in size; note: potency is the fitted concentration of half-maximal effect
Summary of the method: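 Following overnight attachment, C3RL4 reporter cells received DMSO-dissolved compounds and then retinol (1 uM final). Six hours later at 37 C, ATP content was measured by CellTiter-Glo luminescence.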

[11] = target: Retinoic acid receptor RXR-alpha (Homo sapiens) (UniProt P19793); assay: qHTS assay to identify small molecule agonists of the RXR signaling pathway (AID 1159527; calls by dose curve; note: nearly all actives have a fitted effect of over 35% in size)
Summary of the method: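 GeneBLAzer RXR-alpha-UAS-bla HEK 293T cells in medium with 2% charcoal-stripped FBS, pre-incubated 5 hr at 37 C, then exposed to compounds 16 hr. Beta-lactamase reporter read by FRET substrate, 2 hr room temperature, 460/530 nm emission.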

[12] = qHTS assay to identify small molecule antagonists of the retinoic acid receptor (RAR) signaling pathway (AID 1159552; note: nearly all actives have a fitted effect of over 50% in size; note: potency is the fitted concentration of half-maximal effect)
Summary of the method: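 RARE-luc C3RL4 cells; cpds + 1 uM (final) retinol, 6 hr, 37 C/5% CO2; luciferase reagent, 30 min RT, luminescence readout. Inhibitors of retinol-driven signal scored.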

[13] = qHTS assay to identify small molecule agonists of the retinoic acid receptor (RAR) signaling pathway (AID 1159553)
Summary of the method: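 Cell line C3RL4, RARE luciferase reporter. Treatment: compounds in DMSO, 6 hr, 37 C, 5% CO2, after overnight plating. Detection: luminescence, 30 min RT after reagent.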

[14] = qHTS assay to identify small molecule antagonists of the estrogen related receptor (ERR) signaling pathway - cell viability counter screen (AID 1224818);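 note: series mostly up to about 46 µM; viability measured after 17.5 h of compound exposure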
Summary of the method: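 Here, ERR cells are plated at 2,000 cells per well, allowed 6 h to attach, and treated with compounds in DMSO for 17.5 h at 37 C. CellTiter-Fluor is then added and fluorescence read after 30 min.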

[15] = qHTS assay to identify small molecule antagonists of the estrogen related receptor signaling pathway with the pleiotropic PPARgamma coactivator (PGC) cell viability counter screen (AID 1224822;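 note: series mostly up to about 46 µM; viability read after 17.5 h compound exposure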)
Summary of the method: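 qHTS format, DMSO compound stocks pin-transferred onto PGC/ERR cells 6 h after plating; 17.5 h exposure at 37 C, then CellTiter-Fluor fluorescence.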

Retinoic acid receptor RXR-alpha (Homo sapiens), sequence (P19793 whole entry, looked up): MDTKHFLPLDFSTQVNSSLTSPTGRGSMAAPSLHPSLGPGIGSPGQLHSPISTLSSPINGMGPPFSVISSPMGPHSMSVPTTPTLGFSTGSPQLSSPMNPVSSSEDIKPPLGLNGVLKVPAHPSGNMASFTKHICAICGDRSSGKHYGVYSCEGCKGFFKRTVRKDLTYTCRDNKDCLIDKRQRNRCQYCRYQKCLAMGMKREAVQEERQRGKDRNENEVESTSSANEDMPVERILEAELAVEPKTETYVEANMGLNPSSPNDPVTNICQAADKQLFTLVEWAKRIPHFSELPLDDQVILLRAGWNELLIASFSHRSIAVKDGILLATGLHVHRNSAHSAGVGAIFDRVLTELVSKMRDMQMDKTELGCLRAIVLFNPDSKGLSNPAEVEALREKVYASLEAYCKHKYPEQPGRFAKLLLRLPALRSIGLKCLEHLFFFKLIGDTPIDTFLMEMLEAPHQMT

Structure (SMILES) | Potency [1] | outcome [2] | Potency [3] | Potency [4] | Potency [5] | Potency [6] | Potency [7] | outcome [8] | Potency [9] | Potency [10] | Potency [11] | Potency [12] | Potency [13] | outcome [14] | outcome [15]
COc1cc(OC)c2ccc(=O)oc2c1 | inactive | inactive | inactive | inactive | inactive | inactive | inactive | inactive | inactive | inactive | – | – | – | – | –
CCCCOCCOC(=O)c1cccnc1 | inactive | inactive | inactive | inactive | inactive | – | inactive | inactive | inactive | inactive | inactive | – | – | – | –
CCCCCCCC(=O)OCCCCCC | – | inactive | inactive | inactive | inactive | – | inactive | inactive | inactive | inactive | inactive | inactive | inactive | – | –
COc1cc(NCc2ccc3nc(N)nc(N)c3c2C)cc(OC)c1OC | – | inactive | inactive | inactive | inactive | inactive | inactive | inactive | – | inactive | – | – | inactive | – | –
O=C(O)/C=C/c1ccc(O)c(O)c1 | inactive | inactive | inactive | inactive | inactive | inactive | inactive | inactive | inactive | inactive | – | inactive | inactive | inactive | inactive
CC(=O)c1ccc[nH]1 | inactive | inactive | inactive | inactive | inactive | – | inactive | inactive | inactive | inactive | – | inactive | inactive | – | –
O=C(O)c1cccc(C[C@@H]2COc3ccc(OCc4nc5cc(F)ccc5s4)cc3[C@@H]2O)c1 | – | inactive | inactive | inactive | inactive | inactive | inactive | inactive | inactive | inactive | – | – | – | – | –
CCCCC[C@H](O)/C=C/[C@H]1[C@H](O)CC(=O)[C@@H]1C/C=C\CCCC(=O)O | – | inactive | inactive | inactive | inactive | inactive | inactive | inactive | inactive | inactive | – | – | inactive | – | –
O=C1CC[C@@H](C(=O)O)N1 | – | inactive | inactive | – | inactive | – | inactive | inactive | inactive | inactive | inactive | inactive | inactive | – | –
CCN(CC)C(=O)/C(C#N)=C/c1cc(O)c(O)c([N+](=O)[O-])c1 | inactive | inactive | inactive | – | inactive | – | inactive | inactive | inactive | inactive | – | inactive | – | – | –
O=P(O)(O)Oc1ccccc1 | inactive | inactive | inactive | – | inactive | inactive | inactive | inactive | inactive | inactive | inactive | inactive | inactive | – | –
O=C(O)CO | inactive | inactive | inactive | – | inactive | inactive | inactive | inactive | – | inactive | inactive | inactive | inactive | – | –
C=CCOC(=O)COCCC(C)C | inactive | inactive | inactive | – | inactive | inactive | inactive | inactive | – | inactive | inactive | inactive | inactive | – | –
CCN(Cc1cccc(S(=O)(=O)O)c1)c1ccc(C(=C2C=CC(=[N+](CC)Cc3cccc(S(=O)(=O)O)c3)C=C2)c2ccc(O)cc2S(=O)(=O)[O-])cc1 | – | inactive | 26.5 µM (active) | – | 10.5 µM (active) | 14.8 µM (active) | – | inactive | – | 14.8 µM (active) | inactive | 9.32 µM (active) | – | – | –
C1CCCCC1 | inactive | inactive | inactive | – | inactive | – | inactive | inactive | inactive | inactive | inactive | inactive | inactive | – | –
Cc1ccc(Nc2c(F)cccc2Cl)c(CC(=O)O)c1 | inactive | inactive | inactive | – | inactive | inactive | inactive | inactive | – | inactive | inactive | – | – | – | –
CCN(CC)CCNC(=O)c1cc(Cl)c(N)cc1OC | inactive | inactive | inactive | – | inactive | – | inactive | inactive | inactive | inactive | – | – | – | inactive | inactive
CCN(Cc1cccc(S(=O)(=O)O)c1)c1ccc(C(=C2C=CC(=[N+](CC)Cc3cccc(S(=O)(=O)O)c3)C=C2)c2ccccc2S(=O)(=O)[O-])cc1 | – | inactive | 34.8 µM (active) | – | 9.72 µM (active) | – | – | – | inactive | 15.4 µM (active) | – | 13.7 µM (active) | – | – | –
O=C(c1ccccc1)c1ccc(O)cc1 | inactive | inactive | inactive | – | inactive | inactive | inactive | inactive | inactive | inactive | inactive | inactive | – | – | –
CCCCCCC(O)CCOC(C)=O (centres undefined) | inactive | inactive | inactive | – | inactive | inactive | inactive | inactive | inactive | inactive | inactive | – | – | – | –
CC1CCc2nccnc21 (centres undefined) | inactive | inactive | inactive | – | inactive | – | inactive | inactive | inactive | inactive | – | inactive | inactive | – | –
Cc1ccc2c(c1[N+](=O)[O-])C(=O)c1ccccc1C2=O | – | inactive | inactive | – | inactive | inactive | – | – | inactive | inactive | inactive | inactive | – | – | –
O=C(Nc1ccc(C(=O)O)c(O)c1)c1ccccc1 | – | inactive | inactive | – | inactive | – | inactive | inactive | inactive | inactive | inactive | – | – | – | –
CCCCCC | inactive | inactive | inactive | – | inactive | – | inactive | inactive | inactive | inactive | inactive | inactive | inactive | – | –

— PubChem BioAssay (Tox21)
